Measured values published in ChEMBL document CHEMBL1157539, “Thousands of chemical starting points for antimalarial lead identification” (Nature, 2010).

test system: Plasmodium falciparum; test: GSK_TCMDC: Inhibition of Plasmodium falciparum 3D7 in whole red blood cells, using parasite LDH activity as an index of growth. Test compounds present at 2uM; type: functional

SMILES | Inhibition
Cl.OCCNc1nc(Nc2ccccc2)nc2ccccc12 | 93%
N#Cc1cnc2cc(-c3cnc(CNCCN4CCOCC4)s3)ccc2c1Nc1ccc(Oc2ccccc2)cc1 | 97%
CCCN(CCC)C(=O)c1cc(C(=O)N[C@@H](Cc2ccccc2)[C@H](O)CNC(C)(C)c2cccc(OC)c2)cc(N2CCCCS2(=O)=O)c1 | 99%
Cc1cc(Cl)ccc1NC(=O)Nc1ccc2nccc(N3CCN(C)CC3)c2c1 | 100%
N#Cc1cccc(Nc2nccc(Nc3ccc(Oc4ccccc4)cc3)n2)c1 | 94%
Oc1cc2c(cc1CN1CCN(Cc3cccs3)CC1)CCC2 | 99%
COc1ccc2nc(C)cc(NCc3ccc4ccccc4c3)c2c1.Cl | 100%
O=C(Nc1cccc(CN2CCCN(Cc3cccnc3)CC2)c1)c1ccc(Cl)c(Cl)c1.O=C(O)C(F)(F)F | 84%
CC(=O)N[C@H](C(=O)Nc1cccc(-c2ccc(-c3nc4cccc(C)c4[nH]3)s2)c1)C(C)C | 93%
CCN(CC)CCN(Cc1ccc(-c2ccc(C(F)(F)F)cc2)cc1)C(=O)Cn1c(CCc2ccc(F)cc2)nc(=O)c2ccccc21.O=C(O)C(O)C(O)C(=O)O | 97%
Cc1ccccc1C1CCN(C2CCC(NC(=O)c3ccc(-c4cccs4)s3)CC2)CC1 (stereo not drawn) | 100%
CN1CCN(C(=O)CN2CCC3(CCC2=O)NC(=O)c2ccccc2O3)CC1 (stereo not drawn) | 99%
N#Cc1ccc(CN2CCCN(Cc3cccc(NC(=O)c4cc5ccccc5s4)c3)CC2)cc1.O=C(O)C(F)(F)F | 97%
